Several values for one entry are separate records, joined by “and”; a condition that tells them apart may be missing. Equal entries are not always repeated. Compounds without any hit were thinned out: in the full panel of roughly 83,000, 20% have a hit.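 Cell lines were cultured in 96-well plates, exposed to a single compound concentration, and assessed for percent growth 48 hours later.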 Activity calls are given as the source filed them. The calls were made as follows: active = growth percent below 10; inactive = the rest.
The molecules below were run on MDA-MB-468 breast (assay: NCI-60 one-dose screen, 48 h (100 = growth as untreated, 0 = no growth, -100 = all killed)). Details: 10 µM unless noted.
`N#Cc1c(N)nc(-c2cc(F)cc(C(F)(F)F)c2)nc1-c1ccccc1F` was tested, and the growth was 62.8% (inactive).
For `COc1ccc(/C=C/C(=O)C(=O)/C=C/c2ccc(OC)c(OC)c2)cc1OC`, the growth was 20.1% (inactive).
With `CCN(CC)CCNc1cc(-c2cccc(OC(F)(F)F)c2)nc2ccc(N3CCCC3)cc12` the growth was 28.6% (inactive) and -38.3% (active) and 0.911% (active).
With `CCOc1ccc2nc(NC(=O)Nc3ccccc3C)sc2c1` the growth was 20.4% (inactive).
In the case of `Cc1ccc(-c2c3c(N)c4c(nc3nc3c2c(C)nn3-c2ccccc2)CCCC4)cc1`, the growth is reported as 107% (inactive).
`N#CC(C#N)=NO` was tested, and the growth was 93.2% (inactive).
`O=C(/C=C\c1ccccc1Cl)c1ccccc1` was tested, and the growth was 87.5% (inactive).
For `Fc1ccccc1-c1nc(-c2nc3cc(Cl)c(Cl)cc3[nH]2)c2ccccn12`, the growth was 63.1% (inactive).
`CCc1c2c(nc3ccc(OC(=O)OCc4ccc(B5OC(C)(C)C(C)(C)O5)cc4)cc13)-c1cc3c(c(=O)n1C2)COC(=O)[C@]3(O)CC` was tested, and the growth was -33.6% (active).
In the case of `CCNC(=O)Oc1ccc(/C(=C(/C)c2ccc(Cl)cc2)c2ccc(OCCN3CCCC3)cc2)cc1`, the growth is reported as 84.1% (inactive).
`COc1ccc(Br)c(C=O)c1` was tested, and the growth was 84.5% (inactive).
`O=C(Nc1ccc(-n2ccc3c(NC(=O)c4ccccc4)nccc32)cc1)c1ccc(N2CCOCC2)c(C(F)(F)F)c1` was tested, and the growth was 42.7% (inactive).
`O=C(Nc1ccc(Oc2cccc(Cl)c2)c(Cl)c1)c1cccnn1` was tested, and the growth was 63.3% (inactive).
In the case of `Nc1ccc(N=Nc2ccc(O)cc2)c(N)n1`, the growth is reported as 83.4% (inactive).
`C#Cc1ccc(-n2c(/C=C/c3ccc(C(F)(F)F)cc3)nc3ncccc3c2=O)cc1` was tested, and the growth was -9.87% (active).
For `O=[N+]([O-])c1cccc(C2CC(c3ccccc3)=Nc3ccccc3S2)c1` (stereo not given), the growth was 86.4% (inactive).
`COc1cc(/C=N/NC(=O)c2cnn3c2NC(c2ccccc2)C3)ccc1OCc1ccccc1` (stereo not given) was tested, and the growth was 1.21% (active).
In the case of `COc1cc(NC(=O)C#Cc2ccccc2)c(OC)cc1Cl`, the growth is reported as 70.9% (inactive).
For `CC(=O)/C(=C\c1c(-c2ccccc2)[nH]c2ccccc12)S(=O)(=O)c1ccccc1`, the growth was 6.12% (active).
`CSc1ccc(-c2n[nH]nc2-c2cc3ccccc3s2)cc1` was tested, and the growth was 54% (inactive).
In the case of `COC12C=C/C(=C(/C(=O)OCc3ccncn3)C(=O)CCCCCCCCC3(OC)C=C/C(=C(/C(=O)OCc4ccncn4)C(=O)CCCCCCCC1)O3)O2`, the growth is reported as -45.5% (active).
In the case of `Cn1cc(-c2csc(-c3c[nH]c4ccccc34)n2)c2cnccc21`, the growth is reported as -20.8% (active).
`Cc1ccc2oc3nc(C)c(C(=O)NCc4ccccc4)cc3c(=O)c2c1` was tested, and the growth was 96.7% (inactive).
For `N#Cc1ccc2nc[nH]c2c1`, the growth was 87.6% (inactive).
In the case of `O=C1CC(c2ccc(O)c(O)c2)Oc2cc(O)c([C@@H]3O[C@H](CO)[C@@H](O)[C@H](O)[C@H]3O)c(O)c21` (stereo not given in full), the growth is reported as 106% (inactive).
For `Nc1c(C(=O)Nc2ccc(Cl)cc2)cc(-c2nc3ccccc3s2)c(=O)n1NS(=O)(=O)c1ccc(Cl)cc1`, the growth was 110% (inactive).
For `COc1cc(/C=N/NC(=O)Cn2c(C(C)C)nc3ccccc32)ccc1O`, the growth was 84.9% (inactive).
With `CCOc1ccc(NC2=C(Cl)C(=O)c3ccccc3C2=O)cc1` the growth was 64.9% (inactive).
In the case of `O=C1c2c(O)cc(O)cc2O[C@@H](c2ccc(O)cc2)[C@@H]1c1c(O)cc(O)c2c(=O)cc(-c3ccc(O)c(O)c3)oc12`, the growth is reported as 113% (inactive).
`COc1cc2ncnc(Nc3ccc(S(=O)(=O)Nc4nccs4)cc3)c2cc1OCCCN1CCCC1` was tested, and the growth was 99.2% (inactive).
For `NC(N)=NN=c1c(=O)c2ccccc2c1=O`, the growth was 106% (inactive).
`COc1ccc2nc3cc(Cl)ccc3c(Nc3ccc(N(C)C)cc3)c2c1` was tested, and the growth was 73.7% (inactive).
`CC(C)OC(=O)c1ccc2n1CCCc1cnc(Nc3ccccc3)nc1-2` was tested, and the growth was 44.6% (inactive).
For `CC(=O)c1cc(C(=O)c2ccc3c(c2)Sc2ccccc2N3)n2ccccc12`, the growth was 3.96% (active).
`Cc1nc2c3c(ncn2n1)Oc1c(c(=O)[nH]c2ccccc12)C3c1ccc(Cl)cc1` (stereo not given) was tested, and the growth was 109% (inactive).
`CC[N+](CC)=c1ccc2nc3c(cc(N)c4ccccc43)oc-2c1` was tested, and the growth was -5.04% (active).
With `O=C(O)C(Cc1ccc(OS(=O)(=O)Cc2ccccc2)cc1)NS(=O)(=O)Cc1ccccc1` (stereo not given) the growth was 105% (inactive) and 117% (inactive).
With `C#Cc1ccc(-n2c(/C=C/c3ccc(O)c(OC)c3)nc3ncccc3c2=O)cc1` the growth was 89.8% (inactive).
`O=C(N=Nc1c(O)[nH]c2ccc(Br)cc12)c1cc(-c2ccccc2)on1` was tested, and the growth was 109% (inactive).
With `CCn1c(SCC(=O)N/N=C(\C)c2ccc(Cl)cc2)nc2c1c(=O)n(C)c(=O)n2C` the growth was 96.6% (inactive).

From PubChem BioAssay (NCI)
